Results as given in PubChem BioAssay AID504803 (The Scripps Research Institute Molecular Screening Center, 2011).
Hit rate of the full screen: of about 340,000 compounds, about 1,700 (0.5%) were called active. Cut-off read from the data, not from the text of the source: active = inhibition above about 36%; inactive = the rest. The entries come from a sample that favours actives as a whole.

Each molecule was assayed against Serine protease HTRA1 (Homo sapiens) (UniProt Q92743) (assay: inhibition of human HTRA1 peptidase – biochemical, fluorescence polarization, HTS, primary screen (AID 504803;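 note: 0% = enzyme with DMSO and 100% = wells lacking enzyme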)). Details: recombinant HTRA1, FP-rhodamine activity-based probe, at 5.96 µM, hits give high values.
Serine protease HTRA1 (Homo sapiens), sequence (Q92743 whole entry, looked up): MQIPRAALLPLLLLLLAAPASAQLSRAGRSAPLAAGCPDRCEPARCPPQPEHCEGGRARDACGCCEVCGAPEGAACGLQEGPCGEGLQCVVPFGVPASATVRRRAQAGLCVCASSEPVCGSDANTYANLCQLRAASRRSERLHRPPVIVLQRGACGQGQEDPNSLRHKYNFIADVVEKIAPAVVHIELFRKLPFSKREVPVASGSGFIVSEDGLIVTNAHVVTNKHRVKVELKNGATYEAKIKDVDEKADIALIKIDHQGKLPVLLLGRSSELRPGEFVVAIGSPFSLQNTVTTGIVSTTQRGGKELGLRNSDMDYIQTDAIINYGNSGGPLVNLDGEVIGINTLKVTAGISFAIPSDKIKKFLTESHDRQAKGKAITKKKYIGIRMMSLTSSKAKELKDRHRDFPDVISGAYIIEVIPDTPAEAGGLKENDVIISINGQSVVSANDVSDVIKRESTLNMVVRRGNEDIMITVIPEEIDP
For CCCCN1C[C@H](c2ccc(Br)cc2)[C@@H](CC(=O)Nc2ccc(Br)cc2)C1=O, the inhibition was -22.8% (inactive).
In the case of Cc1cccc(N2CCN(c3ccc(NC(=O)/C=C\C(=O)O)cc3)CC2)c1, the inhibition is reported as 52% (active).
In the case of COc1ccccc1-c1nc(C(F)(F)F)c(OC)o1, the inhibition is reported as -5.12% (inactive).
In the case of C[C@@H]1CN([C@@H](C)CO)S(=O)(=O)c2ccc(C#Cc3cccc(F)c3)cc2O[C@H]1CN(C)S(=O)(=O)c1cn(C)cn1, the inhibition is reported as -25.7% (inactive).
Cc1ccc(C(=O)N[C@H](C(=O)N2CCN(c3ncccn3)CC2)C(C)C)cc1 was tested, and the inhibition was 5.28% (inactive).
In the case of CC(=O)N/N=C(\C)c1ccc(Br)cc1Br, the inhibition is reported as 2.26% (inactive).
For COc1cccc(NC(=O)CN(C)C(=O)c2cc(Cl)nc3ccccc23)c1, the inhibition was 0.82% (inactive).
In the case of O=C1OCCC1=COCCCCOC=C1CCOC1=O, the inhibition is reported as -3.04% (inactive).
For CC(C)[C@H](NC(=O)c1ccccc1F)C(=O)Nc1cccc(S(=O)(=O)N2CCOCC2)c1, the inhibition was 0.83% (inactive).
For CCOC(=O)CC(NC(=O)C1c2ccccc2Oc2ccccc21)c1ccc(C)cc1 (centres undefined), the inhibition was -3.25% (inactive).
In the case of COc1ccc(CNC(=O)/C(C#N)=C/c2cccc(OC)c2OC)cc1, the inhibition is reported as -5.58% (inactive).
CC1CCCN(CC(O)COCc2ccccc2)C1 (centres undefined) was tested, and the inhibition was 1.82% (inactive).
In the case of Cc1cc([N+](=O)[O-])ccc1NS(=O)(=O)c1ccccc1, the inhibition is reported as -0.9% (inactive).
With O=C1[C@H]2[C@@H](c3ccc(C(F)(F)F)cc3)N[C@]3(CCCN(Cc4ccc(Cl)cc4)C3=O)[C@H]2C(=O)N1Cc1ccccc1 the inhibition was -39.5% (inactive).
In the case of Cc1ccc([C@H]2N[C@]3(CCCN(CC4CCCCC4)C3=O)[C@H]3C(=O)N(Cc4ccccc4)C(=O)[C@@H]23)cc1, the inhibition is reported as -16.8% (inactive).
Cc1c(CC(=O)N2CCN(C(=O)C3COc4ccccc4O3)CC2)c(=O)oc2c(O)c(O)ccc12 (centres undefined) was tested, and the inhibition was 51.5% (active).
For Cn1c(CCN2CCN(c3ccccn3)CC2)nc2cc(NS(=O)(=O)c3ccc(F)cc3)ccc21, the inhibition was -0.52% (inactive).
With C[C@@H]1CN([C@@H](C)CO)S(=O)(=O)c2ccc(-c3ccc(C(=O)N(C)C)cc3)cc2O[C@@H]1CN(C)Cc1ccccc1C(=O)O the inhibition was -0.74% (inactive).
CN1CCN(c2ccncc2S(=O)(=O)N2CCCC2)CC1 was tested, and the inhibition was 3.56% (inactive).
In the case of COc1cccc2c(O)cc(=O)n(C)c12, the inhibition is reported as -0.49% (inactive).
For COc1cccc2sc(NNC(=O)c3nc4ccccc4s3)nc12, the inhibition was 39.4% (active).
O=C(CSc1ccc(Cl)cc1)NC1CC1 was tested, and the inhibition was 1.09% (inactive).
Brc1ccccc1C1Nc2cccc3cccc(c23)N1 was tested, and the inhibition was 59.2% (active).
In the case of O=C(Cc1ccc(Cl)cc1)NC(=S)Nc1ccccc1O, the inhibition is reported as -31.1% (inactive).
O=C(NN=Cc1ccccc1O)NN=Cc1ccccc1O was tested, and the inhibition was 25.9% (inactive).
With COc1cccc(/C=N/Nc2ccc(S(=O)(=O)Nc3ccccc3C(=O)O)cc2[N+](=O)[O-])c1O the inhibition was 40.5% (active).
With Cc1ccc(Nc2ccccc2N)cc1 the inhibition was 47.8% (active).
With COc1cccc2cc(-c3cc(=O)oc4cc(C)c(O)cc34)oc12 the inhibition was -8.58% (inactive).
With Clc1ccc(CSc2nnc3c(n2)[nH]c2ccccc23)cc1 the inhibition was -20.7% (inactive).
In the case of C[C@H]1CN([C@@H](C)CO)C(=O)CCCn2cc(nn2)CO[C@@H]1CN(C)S(=O)(=O)c1ccc(-n2cccn2)cc1, the inhibition is reported as -3.1% (inactive).
In the case of C[C@H]1CN([C@@H](C)CO)C(=O)CCCn2nncc2CO[C@@H]1CN(C)Cc1ccc(Oc2ccccc2)cc1, the inhibition is reported as -3.08% (inactive).
With CC(=O)Nc1ccc(S(=O)(=O)N2CCCC2C(=O)O)cc1 (centres undefined) the inhibition was 2% (inactive).
CCc1ccc2c(c1)C1(NN=C(c3ccccc3)S1)C(=O)N2 (centres undefined) was tested, and the inhibition was 60.5% (active).
In the case of O=c1[nH]c(/C=C/c2cccc(Br)c2)nc2ccccc12, the inhibition is reported as -1.32% (inactive).
With COc1ccc(CN2C(=O)C(CC(=O)NC3CCCCC3)CC(C(=O)N3CCOCC3)=C2C)cc1 (centres undefined) the inhibition was 9.07% (inactive).
Nc1ccccc1-c1nc2ccncc2[nH]1 was tested, and the inhibition was -6.2% (inactive).
For Oc1ccc(N=Cc2sc3ccccc3c2Cl)cc1, the inhibition was 65.8% (active).
With c1ccc(CNCc2ccc(CNCc3ccccc3)cc2)cc1 the inhibition was 2.32% (inactive).
With COc1ccc(NS(=O)(=O)c2cc(NC(=O)COc3ccccc3F)ccc2OC)cc1 the inhibition was -13.3% (inactive).
With Cc1nc2ccccc2nc1CC(O)(c1ccccc1)c1ccccc1 the inhibition was -14.1% (inactive).
In the case of CC(C)(C)c1nnc(NC(=O)C2c3ccccc3Oc3ccccc32)s1, the inhibition is reported as -41.3% (inactive).
With O=C(NCc1nnnn1-c1ccc(Cl)cc1)c1ccc([N+](=O)[O-])o1 the inhibition was 2.97% (inactive).
For CCC(Oc1ccccc1)C(=O)OCC(=O)Nc1c(C)nn(-c2ccccc2)c1C (centres undefined), the inhibition was -6.47% (inactive).
With Cc1ccc(NC(=O)CCNC(=O)c2ccc([N+](=O)[O-])cc2)cc1S(=O)(=O)N1CCOCC1 the inhibition was 3.34% (inactive).
In the case of O=C(OCc1cn([C@H]2C[C@H](c3ccccc3)N(C(=O)c3cccs3)C[C@@H]2O)nn1)c1ccccc1, the inhibition is reported as -11.7% (inactive).
In the case of Cc1cc(-c2csc(N)n2)c(C)n1Cc1ccccc1, the inhibition is reported as 37.6% (active).
In the case of O=C(COC(=O)CCc1c[nH]c2ccccc12)Nc1cccc(Cl)c1, the inhibition is reported as -2.43% (inactive).
In the case of Cc1ccc(/C=N/NC(=S)NC2CCCCC2)o1, the inhibition is reported as 5.44% (inactive).
For c1ccc(Cn2nnc3c(NCC4CC4)ncnc32)cc1, the inhibition was -4.95% (inactive).
In the case of COc1ccc(-c2ccc(CN3C(CC(C)C)C(=O)N(Cc4cn(CC5CCCCC5)nn4)CCS3(=O)=O)cc2)cc1 (centres undefined), the inhibition is reported as -45.1% (inactive).
With Cc1cc(-c2csc(N)n2)c(C)n1-c1ccccc1 the inhibition was 52.5% (active).
With C#Cc1cc(N2CCN(C(=O)c3ccoc3)CC2)n2nc(-c3cccc(Cl)c3)cc2n1 the inhibition was -68.2% (inactive).
Cc1cc(Cl)ccc1C(=O)C1CCCN(C(=O)c2ccc3c(c2)OCO3)C1 (centres undefined) was tested, and the inhibition was -4.58% (inactive).
With CCCN(CCC)C(=O)C1c2ccccc2Oc2ccccc21 the inhibition was 38.1% (active).
In the case of COc1cc2c(cc1OC)C(c1ccccc1Br)NC(=O)C2 (centres undefined), the inhibition is reported as -6.31% (inactive).
In the case of O=C(C[C@H]1C[C@H]2c3cc(NS(=O)(=O)c4ccc(F)cc4)ccc3O[C@H]2[C@H](CO)O1)NCc1cc(F)ccc1F, the inhibition is reported as -9.74% (inactive).
For O=C(NCCS(=O)(=O)N1CCN(c2ccccc2)CC1)c1cc(=O)c2ccccc2o1, the inhibition was 1.65% (inactive).
With COc1ccc(S(=O)(=O)N(C)C[C@H]2OCc3cnnn3CCCC(=O)N([C@H](C)CO)C[C@H]2C)cc1 the inhibition was 0.5% (inactive).
In the case of CCCn1c(N)c(C(=O)CSc2nnc(Cc3cccs3)n2C2CC2)c(=O)[nH]c1=O, the inhibition is reported as 3% (inactive).
With COc1cc(NC(=O)C2=C(C)OCCS2)c(Cl)cc1C(=O)NCCCN1CCCC(C)C1 (centres undefined) the inhibition was -6.48% (inactive).
With CC(C)CCC(=O)Nc1cc(S(=O)(=O)N2CCOCC2)ccc1N1CCCC1 the inhibition was -0.61% (inactive).
In the case of CC(C)n1cnc2c(NCc3ccccc3)cc(OCC3CCN(C)CC3)cc21, the inhibition is reported as 40.1% (active).
Nc1cc(C(=O)N2CCN(c3ccccc3Cl)CC2)ccc1N1CC2CC(C1)c1cccc(=O)n1C2 (centres undefined) was tested, and the inhibition was 2.36% (inactive).
In the case of C[C@H]1CN([C@@H](C)CO)C(=O)c2cc(C3=CCCCC3)cnc2O[C@@H]1CN(C)C(=O)Cc1ccccc1, the inhibition is reported as -0.1% (inactive).
For Cn1c(SCC(=O)N/N=C/c2ccc(O)c(O)c2)nc2ccccc21, the inhibition was 41.2% (active).
In the case of COc1ccc(NC(=O)COC(=O)C2COc3ccccc3O2)cc1 (centres undefined), the inhibition is reported as -2.75% (inactive).
CC(C)CC1C(=O)N(Cc2cn(CC3CCCCC3)nn2)CCS(=O)(=O)N1Cc1ccc(-c2ccc(Cl)cc2)cc1 (centres undefined) was tested, and the inhibition was -45.3% (inactive).
Nc1ccc(C(=O)Nc2ccccc2N)cc1 was tested, and the inhibition was 6.6% (inactive).
For CNC(=S)NNC(=O)c1sccc1OCc1ccccc1, the inhibition was 5.29% (inactive).
